“And” between values parts separate entries of the source, which are not always exact repeats. Equal values may be shown once. Unmarked numbers belong to inactive results. Results filed as inconclusive are left out. A call without a number means that no potency is given here. The source made the active and inactive calls. Unless noted, the call rests on the fitted dose curve; in most records, active means well fitted curve in the direction sought with a large enough effect; inconclusive means small, poorly fitted or top-dose-only effect, or another doubt; inactive means no such curve, though single readings can be large; an effect the other way counts as inactive or inconclusive.
Key:
[1] = target: Cytochrome P450 2C19 (Homo sapiens) (UniProt P33261); test: qHTS Assay for Inhibitors and Substrates of Cytochrome P450 2C19 (AID 899); further: nearly all actives have a fitted effect of over 60% in size; further: potency means the concentration at half of the fitted maximal effect
Outline: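 Signal comes from luciferase acting on luciferin released by CYP2C19-mediated hydroxylation of Luciferin-H EGE, 10uM (KM). Assay mix: 5nM enzyme, 50mM KPO4; 60 min at 37C with NADPH regeneration. Data normalized against 57uM ketoconazole.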

[2] = Cell Viability - LYMP2-001 (AID 921); further: nearly all actives have a fitted effect of over 70% in size; further: potency means the concentration at half of the fitted maximal effect
Outline: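 A lymphoblastoid cell line of human origin was treated with library compounds across a concentration series for 24 hours, and viable cell number was estimated from ATP-driven luciferase light output. Hill modeling gave AC50.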

[3] = MultiTox-Fluor Cytotoxicity Assay - LYMP1-002 - Dead Cells (AID 960); further: nearly all actives have a fitted effect of over 60% in size; further: potency means the concentration at half of the fitted maximal effect
Outline: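 Human lymphoblastoid cells (LYMP1-002), 2500/well in complete medium, were exposed to compounds for 16 hr at 37 C. Dead-cell protease activity was read as bis-AAF-R110 fluorescence (Ex/Em 485/520), normalized to DMSO and 15 uM tetraoctylammonium bromide; AC50 from Hill fits.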

[4] = Cell Viability - LYMP2-005 (AID 967); further: potency means the concentration at half of the fitted maximal effect
Outline: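 Luciferase-based ATP quantitation served as the viability measure in human lymphoblastoid LYMP2-005 cells exposed to test compounds for 24 h at 37 C in complete culture medium. Potency (AC50) was obtained by fitting concentration-response curves with the Hill equation.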

[5] = Cell Viability - LYMP2-015 (AID 971); further: nearly all actives have a fitted effect of over 55% in size; further: potency means the concentration at half of the fitted maximal effect
Outline: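 Human lymphoblastoid cells (2500/well) in complete medium were preincubated 5 hr at 37 C, then compound-treated 24 hr at 37 C. Intracellular ATP was read by CellTiter-Glo luminescence after 30 min at room temperature; AC50 came from Hill-equation concentration-response fits.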

[6] = Cell Viability - LYMP2-019 (AID 973); further: nearly all actives have a fitted effect of over 55% in size; further: potency means the concentration at half of the fitted maximal effect
Outline: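 Human lymphoblastoid cells were seeded at 2500 cells/well, preincubated 5 hr at 37 C, then exposed to compounds for 24 hr at 37 C in complete medium. Intracellular ATP was measured by CellTiter-Glo luminescence; AC50 from Hill fits.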

[7] = Cell Viability - LYMP2-002 (AID 977);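 further: compound exposure lasted 24 h at 37 °C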; further: potency means the concentration at half of the fitted maximal effect
Outline: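 Human lymphoblastoid LYMP2-002 cells, 2500 per well, exposed to compounds for 24 h at 37 C in complete medium; viability read as intracellular ATP by CellTiter-Glo luminescence, AC50 from Hill fits.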

[8] = Cell Viability - LYMP2-008 (AID 980); further: nearly all actives have a fitted effect of over 60% in size; further: potency means the concentration at half of the fitted maximal effect
Outline: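 Human lymphoblastoid cells (2500/well) were plated, held 5 hr at 37 C, then exposed to compounds for 24 hr at 37 C in complete medium. Intracellular ATP was read by CellTiter-Glo luminescence; AC50 from Hill-fitted concentration-response.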

[9] = Cell Viability - LYMP2-016 (AID 984); further: nearly all actives have a fitted effect of over 55% in size; further: potency means the concentration at half of the fitted maximal effect
Outline: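 Concentration-dependent ATP depletion measured in LYMP2-016 lymphoblastoid cells, 24 h, 37 C; luciferase-based luminescent detection; Hill-equation AC50.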

[10] = Cell Viability - LYMP2-018 (AID 985);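 further: compound exposure lasted 24 hr at 37 °C; nearly all actives have a fitted effect of over 50% in size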; further: potency means the concentration at half of the fitted maximal effect
Outline: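 Human lymphoblastoid cells (2500/well) were pre-incubated 5 hr at 37 C, then exposed to compounds for 24 hr at 37 C in complete medium. Viability was read as intracellular ATP by CellTiter-Glo luminescence; AC50 values came from Hill-equation fits.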

[11] = Cell Viability - LYMP2-020 (AID 986); further: nearly all actives have a fitted effect of over 55% in size; further: potency means the concentration at half of the fitted maximal effect
Outline: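 Human lymphoblastoid cells, 2500/well, were pre-incubated 5 hr at 37 C, then exposed to compounds for 24 hr at 37 C in complete medium. Intracellular ATP was read by CellTiter-Glo luminescence, and AC50 was derived by Hill fitting of concentration-response data.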

[12] = Cell Viability - LYMP2-022 (AID 987); further: nearly all actives have a fitted effect of over 55% in size; further: potency means the concentration at half of the fitted maximal effect
Outline: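 Human lymphoblastoid cells, 2500/well, preincubated 5 hr at 37 C, then exposed to compounds over a concentration range for 24 hr at 37 C in complete medium. Viability read as intracellular ATP by CellTiter-Glo luminescence after 30 min at room temperature; AC50 from Hill fits.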

[13] = Cell Viability - LYMP2-024 (AID 988); further: nearly all actives have a fitted effect of over 60% in size; further: potency means the concentration at half of the fitted maximal effect
Outline: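 Human lymphoblastoid cells (2500/well) in complete medium were preincubated 5 hr at 37 C, then exposed to compounds for 24 hr at 37 C. Intracellular ATP was read by CellTiter-Glo luminescence; AC50 from Hill-equation fits of concentration-response data.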

[14] = target: Thyroid hormone receptor beta (Homo sapiens) (UniProt P10828); test: qHTS assay for small molecule agonists of thyroid hormone receptor beta signaling (AID 588545; calls by dose curve)
Outline: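 TR-UAS-bla GripTite HEK 293 cells (2500/well, medium with 2% charcoal/dextran FBS) were treated in agonist mode for 18 h at 37 C, titrated. Beta-lactamase was read by CCF4 ratio after 2 h; normalized to 10 nM T3 (100%) and DMSO, Hill-fitted for EC50 and efficacy.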

[15] = qHTS assay for small molecule disruptors of the mitochondrial membrane potential - 1 hr assay (AID 651754; calls by dose curve; further: nearly all actives have a fitted effect of over 35% in size; further: potency means the concentration at half of the fitted maximal effect)
Outline: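 HepG2 cells, attached overnight at 37C, were exposed to compound or DMSO vehicle for 1 hr at 37C, 5% CO2, then stained with Mito-MPS dye for 30 min. Red aggregate versus green monomer fluorescence reports membrane potential.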

[16] = target: Nuclear receptor ROR-gamma (Homo sapiens) (UniProt P51449); test: qHTS assay for small molecule antagonists of the retinoid-related orphan receptor gamma (ROR-gamma) signaling pathway (AID 651802); further: nearly all actives have a fitted effect of over 60% in size; further: potency means the concentration at half of the fitted maximal effect
Outline: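 CHO cells carrying TET-inducible ROR-gamma and an ROR response element–luciferase reporter were exposed to compound, then induced with doxycycline. After 16hr at 37C, luminescence was read; lower signal indicates antagonism.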

[17] = qHTS assay for small molecule agonists of the antioxidant response element (ARE) signaling pathway measured by Nrf2-dependant transcriptional activity (AID 720636; active means well fitted curve in the direction sought with a large enough effect in the repeat runs; an effect the other way counts as inactive or inconclusive; further: potency means the concentration at half of the fitted maximal effect)
Outline: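 Quantitative HTS format in HepG2 cells stably expressing an ARE-luciferase reporter; 16 hr compound treatment at 37 C, luciferase signal detected with ONE-Glo.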

[18] = qHTS assay for small molecule antagonists of the retinoid-related orphan receptor gamma (ROR-gamma) signaling pathway - cell viability counter screen (AID 720652; active means well fitted curve in the direction sought with a large enough effect in the repeat runs; an effect the other way counts as inactive or inconclusive;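 further: compound exposure lasted 16 hr before ATP read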; further: potency means the concentration at half of the fitted maximal effect)
Outline: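 Counter screen in CHO cells carrying TET-inducible ROR-gamma and an ROR response element-luciferase reporter; cells plated 5 hr, compound pinned, doxycycline added, then 16 hr at 37 C. Viability read as intracellular ATP by CellTiter-Glo luminescence.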

[19] = target: Nuclear receptor subfamily 1 group I member 2 (Rattus norvegicus) (UniProt Q9R1A7); test: qHTS assay for small molecule activators of the rat pregnane X receptor (rPXR) signaling pathway (AID 651751; call rule not given here); conditions: rPXR reporter cells, luciferase (One-Glo), 24 h
[20] = qHTS assay for environmental chemicals that activate the Aryl hydrocarbon Receptor (AhR) signaling pathway (AID 651777); conditions: 1A2-DRE human hepatoma cells, luciferase, 24 h; activation: stronger effect = higher value; further: nearly all actives have a fitted effect of over 15% in size; further: potency means the concentration at half of the fitted maximal effect
Outline: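 Quantitative HTS in stably transfected human liver-derived cells whose luciferase gene sits downstream of the CYP1A2 promoter and dioxin response element. After 24 hr exposure at 37 C, One-Glo luminescence was measured.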

Chain of Nuclear receptor subfamily 1 group I member 2 (Rattus norvegicus) (Q9R1A7 whole entry, looked up): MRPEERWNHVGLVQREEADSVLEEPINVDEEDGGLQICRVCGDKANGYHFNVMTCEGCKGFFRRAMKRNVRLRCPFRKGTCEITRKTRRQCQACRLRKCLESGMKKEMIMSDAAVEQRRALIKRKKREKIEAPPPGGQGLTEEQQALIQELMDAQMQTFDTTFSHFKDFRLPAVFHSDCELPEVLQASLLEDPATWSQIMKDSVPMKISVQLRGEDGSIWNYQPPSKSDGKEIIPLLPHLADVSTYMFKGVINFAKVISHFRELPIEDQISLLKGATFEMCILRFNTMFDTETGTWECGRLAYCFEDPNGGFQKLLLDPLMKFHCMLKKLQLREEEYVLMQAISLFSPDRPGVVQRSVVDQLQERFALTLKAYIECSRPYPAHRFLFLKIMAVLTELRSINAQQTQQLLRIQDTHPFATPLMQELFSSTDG
Chain of Thyroid hormone receptor beta (Homo sapiens) (P10828 whole entry, looked up): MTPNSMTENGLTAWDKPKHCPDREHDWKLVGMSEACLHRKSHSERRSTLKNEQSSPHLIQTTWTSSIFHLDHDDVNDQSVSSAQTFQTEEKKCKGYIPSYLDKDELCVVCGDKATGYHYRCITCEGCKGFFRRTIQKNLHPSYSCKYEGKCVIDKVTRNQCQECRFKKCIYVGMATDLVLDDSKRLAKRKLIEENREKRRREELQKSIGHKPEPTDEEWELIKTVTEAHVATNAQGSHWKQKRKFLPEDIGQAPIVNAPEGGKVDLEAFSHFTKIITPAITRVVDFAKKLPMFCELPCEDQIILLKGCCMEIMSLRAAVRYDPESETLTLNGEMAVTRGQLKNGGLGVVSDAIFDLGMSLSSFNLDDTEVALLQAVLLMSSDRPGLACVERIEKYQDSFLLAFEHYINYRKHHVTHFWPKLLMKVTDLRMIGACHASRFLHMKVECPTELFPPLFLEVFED
Chain of Cytochrome P450 2C19 (Homo sapiens) (P33261 whole entry, looked up): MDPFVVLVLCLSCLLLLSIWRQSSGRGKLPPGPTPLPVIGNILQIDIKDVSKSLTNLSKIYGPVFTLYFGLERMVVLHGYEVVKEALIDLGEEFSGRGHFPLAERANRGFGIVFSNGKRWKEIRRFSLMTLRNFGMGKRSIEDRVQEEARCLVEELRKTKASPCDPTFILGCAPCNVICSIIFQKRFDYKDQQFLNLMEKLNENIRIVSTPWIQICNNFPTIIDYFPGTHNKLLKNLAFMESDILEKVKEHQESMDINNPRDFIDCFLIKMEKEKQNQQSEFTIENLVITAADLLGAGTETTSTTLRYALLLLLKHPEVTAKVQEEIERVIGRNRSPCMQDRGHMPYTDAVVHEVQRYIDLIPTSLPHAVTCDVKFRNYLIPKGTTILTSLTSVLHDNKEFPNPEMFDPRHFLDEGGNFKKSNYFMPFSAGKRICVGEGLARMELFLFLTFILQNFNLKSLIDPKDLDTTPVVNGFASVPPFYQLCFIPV
Chain of Nuclear receptor ROR-gamma (Homo sapiens) (P51449 whole entry, looked up): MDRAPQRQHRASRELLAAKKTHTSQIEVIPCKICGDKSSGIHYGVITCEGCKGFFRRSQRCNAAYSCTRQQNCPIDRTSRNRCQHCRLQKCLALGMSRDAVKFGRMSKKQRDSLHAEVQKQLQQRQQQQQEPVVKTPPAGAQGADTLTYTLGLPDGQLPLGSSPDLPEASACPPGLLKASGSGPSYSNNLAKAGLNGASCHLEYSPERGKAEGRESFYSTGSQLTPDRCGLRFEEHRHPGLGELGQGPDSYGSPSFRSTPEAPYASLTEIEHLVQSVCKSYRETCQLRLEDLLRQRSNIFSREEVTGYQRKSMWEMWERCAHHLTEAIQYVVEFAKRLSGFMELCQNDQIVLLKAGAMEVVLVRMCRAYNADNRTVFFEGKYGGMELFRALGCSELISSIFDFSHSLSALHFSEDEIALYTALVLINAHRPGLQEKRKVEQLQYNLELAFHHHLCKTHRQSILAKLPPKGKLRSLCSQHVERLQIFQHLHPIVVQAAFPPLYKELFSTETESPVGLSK

CC1=C(\C=C/C(C)=C/C=C\C(C)=C\CO)C(C)(C)CCC1
Potency [1]: inactive

CCCC/C=C/C(NC(=O)c1cccs1)c1ccccc1 (centres undefined)
Potency [1]: 1.58 µM (active)

COC(=O)[C@@H]1C[C@H]1[C@@H](NC(=O)c1ccccc1)c1ccccc1
Potency [1]: 1.26 µM (active)

COC(=O)[C@H](C)[C@H]1C[C@]1(C)[C@H](NC(=O)OCc1ccccc1)c1ccccc1
Potency [1]: 0.251 µM (active)

CCCC[C@@H]1C[C@H]1C(NC(=O)c1cccs1)c1ccc(Cl)cc1 (some centres undefined)
Potency [1]: 0.0794 µM (active)

CCC/C=C(\CCC)C(NS(=O)(=O)c1ccccc1)c1ccc(C(F)(F)F)cc1 (centres undefined)
Potency [1]: 7.94 µM (active)

CCC/C=C(\CCC)C(NC(=O)Cc1ccccc1)c1ccc(C(=O)OC)cc1 (centres undefined)
Potency [1]: 2.51 µM (active)

CCCC/C=C/C(NC(=O)c1ccccc1)c1ccccc1 (centres undefined)
Potency [1]: 7.94 µM (active)

COC(=O)c1ccc(C(NC(=O)c2ccccc2)[C@]2(C)C[C@H]2C2CCCCC2)cc1 (some centres undefined)
Potency [1]: 2.51 µM (active)

CCCC[C@@H]1C[C@H]1C(NC(=O)c1ccco1)c1ccc(Cl)cc1 (some centres undefined)
Potency [1]: 0.316 µM (active)

CCC/C=C(\CCC)C(NS(=O)(=O)c1ccc(Cl)cc1)c1ccccc1 (centres undefined)
Potency [1]: 0.398 µM (active)

CCc1cccc2c(-c3ccccc3)c3c(nc12)OCC3
Potency [1]: 7.94 µM (active)

CCC/C=C(\CCC)C(NS(=O)(=O)c1cccs1)c1ccc(C(=O)OC)cc1 (centres undefined)
Potency [1]: 0.794 µM (active)

CCCC[C@@H]1C[C@H]1C(NC(=O)c1ccco1)c1ccccc1 (some centres undefined)
Potency [1]: 1.26 µM (active)

CCC/C=C(\CCC)C(NS(=O)(=O)c1ccc(Cl)cc1)c1ccc(C(=O)OC)cc1 (centres undefined)
Potency [1]: 1.58 µM (active)

O=C(/C=C/c1ccc(O)c(O)c1)OC1C[C@](O)(C(=O)O)C[C@@H](O)[C@H]1O (some centres undefined)
Potency [2]: inactive
Potency [3]: inactive
Potency [4]: inactive
Potency [5]: inactive
Potency [6]: inactive
Potency [7]: inactive
Potency [8]: inactive
Potency [9]: inactive
Potency [10]: inactive
Potency [11]: inactive
Potency [12]: inactive
Potency [13]: inactive
outcome [14]: inactive
Potency [15]: inactive
Potency [16]: inactive
Potency [17]: inactive
Potency [18]: inactive
max response [19]: -2.65% and 8.84%

CCC/C=C(\CCC)C(NS(=O)(=O)c1ccc(C(F)(F)F)cc1)c1ccc(C(=O)OC)cc1 (centres undefined)
Potency [1]: 2.51 µM (active)

Oc1ccc2cc(SSc3ccc4cc(O)ccc4c3)ccc2c1
Potency [3]: inactive
outcome [14]: inactive
Potency [15]: 66.8 µM (active)
max response [19]: -6.62%

c1ccc2c(c1)-c1cccc3c1c-2cc1ccccc13
Potency [2]: inactive
Potency [3]: inactive
Potency [4]: inactive
Potency [5]: inactive
Potency [6]: inactive
Potency [7]: inactive
Potency [8]: inactive
Potency [9]: inactive
Potency [10]: inactive
Potency [11]: inactive
Potency [12]: inactive
Potency [13]: inactive
Potency [15]: inactive
Potency [20]: 7.08 µM (active)

CNc1ccc(O)cc1
Potency [2]: 3.16 µM (active)
Potency [4]: 5.01 µM (active)
Potency [5]: 5.01 µM (active)
Potency [6]: 3.98 µM (active)
Potency [7]: 10 µM (active)
Potency [8]: 7.94 µM (active)
Potency [9]: 7.94 µM (active)
Potency [10]: 5.01 µM (active)
Potency [11]: 3.98 µM (active)
Potency [12]: 3.16 µM (active)
Potency [13]: 2.51 µM (active)
outcome [14]: inactive
activation [20]: 7.98%
Potency [17]: 37.6 µM (active)
max response [19]: -0.134%

C=CC(=O)OCC(CO)(COC(=O)C=C)COC(=O)C=C
outcome [14]: inactive
activation [20]: 2.52% and -1.81%
max response [19]: -14.2%

Cc1cc(O)c(C(C)(C)C)cc1Sc1cc(C(C)(C)C)c(O)cc1C
Potency [2]: 39.8 µM (active)
Potency [3]: 31.6 µM (active)
Potency [5]: 39.8 µM (active)
Potency [6]: 39.8 µM (active)
Potency [7]: 31.6 µM (active)
Potency [8]: 31.6 µM (active)
Potency [9]: 50.1 µM (active)
Potency [10]: 50.1 µM (active)
Potency [11]: 31.6 µM (active)
Potency [12]: 31.6 µM (active)
Potency [13]: 39.8 µM (active)
Potency [15]: 10.6 µM (active)
activation [20]: -3.69% and -11.4%
Potency [16]: 4.22 µM (active)
Potency [17]: inactive
Potency [18]: 18.8 µM (active)

Cc1ccc(S(=O)(=O)Oc2ccc(N=Nc3ccc(-c4ccc(N=Nc5c(O)ccc6cc(S(=O)(=O)O)cc(S(=O)(=O)O)c56)c(C)c4)cc3C)cc2)cc1
outcome [14]: inactive
activation [20]: -2.33%
Potency [17]: inactive
Potency [18]: inactive
max response [19]: -4.06%

O=[N+]([O-])c1cc([N+](=O)[O-])c2ccc(S(=O)(=O)O)cc2c1O
Potency [2]: inactive
Potency [3]: inactive
Potency [4]: inactive
Potency [5]: inactive
Potency [6]: inactive
Potency [7]: inactive
Potency [8]: inactive
Potency [9]: inactive
Potency [10]: inactive
Potency [11]: inactive
Potency [12]: inactive
Potency [13]: inactive
Potency [15]: inactive
Potency [18]: inactive

C=C(C)c1ccccc1
Potency [2]: inactive
Potency [3]: inactive
Potency [4]: inactive
Potency [5]: inactive
Potency [6]: inactive
Potency [7]: inactive
Potency [8]: inactive
Potency [9]: inactive
Potency [10]: inactive
Potency [11]: inactive
Potency [12]: inactive
Potency [13]: inactive
Potency [15]: inactive
Potency [16]: inactive
Potency [17]: inactive
Potency [18]: inactive
max response [19]: 0.462%

O=C=Nc1ccc(Cc2ccc(N=C=O)cc2)cc1
Potency [2]: inactive
Potency [4]: inactive
Potency [5]: inactive
Potency [6]: inactive
Potency [7]: inactive
Potency [8]: inactive
Potency [9]: inactive
Potency [10]: inactive
Potency [11]: inactive
Potency [12]: inactive
Potency [13]: inactive
outcome [14]: inactive
Potency [15]: inactive
Potency [16]: inactive
Potency [17]: inactive
Potency [18]: inactive
max response [19]: 1.83% and 4.61%

Source: PubChem BioAssay (NCATS)
